Assay results: PubChem BioAssay (NCI)
This is part of a sample that, as a whole, favours compounds with a hit. Of some 83,000 tested, about 20% had one in any assay.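 Single-dose data. Exposure time 48 hours. Values below 10 considered active.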 A number with no mark means an inactive call. Active and inactive are the calls of the source.

Columns and labels:
Test in all cases: NCI-60 one-dose screen, 48 h (100 = growth as untreated, 0 = no growth, -100 = all killed)
Details in all cases: 10 µM unless noted
[1] = test system: NCI-H23 lung
[2] = test system: NCI-H226 lung
[3] = test system: NCI-H322M lung
[4] = test system: HOP-62 NSCLC
[5] = test system: NCI-H460 lung
[6] = test system: HOP-92 NSCLC
[7] = test system: NCI-H522 lung
[8] = test system: A549/ATCC NSCLC
[9] = test system: 786-0 renal
[10] = test system: COLO 205 colon
[11] = test system: DU-145 prostate
[12] = test system: K-562 leukemia
[13] = test system: MALME-3M melanoma
[14] = test system: MDA-MB-231 breast
[15] = test system: RXF 393 renal
[16] = test system: SF-268 CNS
[17] = test system: SF-295 CNS
[18] = test system: SF-539 CNS
[19] = test system: UACC-257 melanoma
[20] = test system: M14 melanoma

Compound	growth [1]	growth [2]	growth [3]	growth [4]	growth [5]	growth [6]	growth [7]	growth [8]	growth [9]	growth [10]	growth [11]	growth [12]	growth [13]	growth [14]	growth [15]	growth [16]	growth [17]	growth [18]	growth [19]	growth [20]
O=C(Nc1ccc(NC(=O)c2cc(=O)[nH]c3ccccc23)cc1)Nc1cccc(C(F)(F)F)c1	62.3%	87.9%	62.5%	-7.24% (active)	15.3%	42.6%	72.3%	86.3%	99.3%	70.1%	76.2%	53%	31.7%	26.7%	108%	50.7%	74.5%	50.1%	80.5%	69.9%
CCN(c1ccc(Cl)cc1)c1nc(-c2ccc([N+](=O)[O-])cc2)cs1	92%	91.9%	86.7%	99.6%	99.6%	83.6%	82.8%	97.6%	89%	113%	103%	88.9%	80.5%	90.6%	113%	110%	100%	99.6%	104%	99.7%
N#Cc1cnc(NCCc2ccncc2)nc1-n1cnc2ccccc21	76%	68.7%	35%	77.3%	39.5%	95.7%	55.8%	53.5%	40.3%	72.1%	51.9%	60.9%	69%	76.2%	52.7%	53%	75.1%	61.3%	102%	47.9%
COc1ccc2c(O)c(/C=C3\N=Nc4ncccc43)oc2c1C[C@H]1CCNC[C@H]1F	-3.41% (active)	1.06% (active)	9.44% (active)	5.59% (active)	-26% (active)	25.7%	-13.5% (active)	0.136% (active)	-18.6% (active)	-51.8% (active)	7.19% (active)	1.73% (active)	-21.6% (active)	-6.95% (active)	-44.4% (active)	-5.68% (active)	18.9%	-29.9% (active)	-6.32% (active)	-40.9% (active)
CN([O-])c1nc(N(C)[O-])nc(N2CCOCC2)n1.CN([O-])c1nc(N(C)[OH2+])nc(N2CCOCC2)n1.[Fe+3]	100% [100 µM]	101% [100 µM]	104% [100 µM]	165% [100 µM]	36.1% [100 µM]	61.7% [100 µM]	52.9% [100 µM]	72.7% [100 µM]	114% [100 µM]	144% [100 µM]	63.1% [100 µM]	16.7% [100 µM]	118% [100 µM]	110% [100 µM]	75.5% [100 µM]	-14.2% [100 µM] (active)	10.3% [100 µM]	108% [100 µM]	96.2% [100 µM]	91.7% [100 µM]
CCCc1cc(NC)nc(S(=O)(=O)CC)n1	102%	108%	106%	110%	110%	108%	95.9%	105%	101%	120%	109%	97.7%	110%	109%	108%	98.4%	99.9%	100%	106%	99.8%
COc1cc2c(c(OC)c1OC)CCC(c1cccc(C(=O)Nc3cccc(Br)c3)c1)O2 (stereo not given)	77.5%	69.9%	50.9%	96.8%	70.5%	6.24% (active)	48.8%	64.5%	81%	88.3%	85.1%	52.1%	102%	17.6%	78.6%	67.1%	64.5%	99.4%	74.1%	73.9%
CC(C)NC1CCC(Nc2ccnc3cc(Cl)ccc23)CC1 (stereo not given)	101%	83.6%	88.2%	78.1%	101%	46.8%	78.5%	91.1%	90.4%	69.3%	111%	56.3%	85.4%	76.5%	49.2%	99.6%	96.6%	97.5%	88.6%	93.2%
